According to PubChem BioAssay (EPA / NIEHS):
Several values for one entry are separate records, joined by “and”; a condition that tells them apart may be missing. Equal values may be shown once. Inconclusive results are not listed. A structure can be active in one record and inactive in another. Activity calls are given as the source filed them. Rule for the calls: active = hit-call score of the fitted dose curve at least 0.9, where 1 is the maximum; inconclusive = response in the unintended direction; inactive = score below 0.9.

Columns and labels:
[1] = molecular target: zebrafish Thyroid Hormone Receptor alpha (TRa), thraa (gene 30670) (UniProt Q98867); assay: ATG_zfTRa_XSP1: Attagene TRANS-FACTORIAL Multi-Species (XSP1) HepG2 Assay for zebrafish Thyroid Hormone Receptor alpha (TRa) (AID 2283807)
Summary of the method: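 Reporter transcripts driven by a chimeric zebrafish TRa–Gal4 protein were measured by RT-PCR with fluorescent labelling and capillary electrophoresis. These came from transiently transfected HepG2 cells after 24 h chemical exposure, with 3 nM 6-alpha-fluorotestosterone added; baseline was DMSO.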

[2] = molecular target: human Thyroid hormone Receptor beta (TRb), THRB (gene 7068) (UniProt P10828); assay: ATG_hTRb_XSP1: Attagene TRANS-FACTORIAL Multi-Species (XSP1) HepG2 Assay for human Thyroid hormone Receptor beta (TRb) (AID 2283808)
Summary of the method: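 Readout is reporter mRNA induction measured by RT-PCR, fluorescent labelling and capillary electrophoresis, fitted upward relative to DMSO. Transiently transfected human HepG2 cells expressing NR-Gal4 chimeras were dosed for 24 h, medium containing 3 nM 6-alpha-fluorotestosterone.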

[3] = molecular target: zebrafish Thyroid Hormone Receptor beta (TRb), thrb (gene 30607) (UniProt Q9PVE4); assay: ATG_zfTRb_XSP1: Attagene TRANS-FACTORIAL Multi-Species (XSP1) HepG2 Assay for zebrafish Thyroid Hormone Receptor beta (TRb) (AID 2283809)
Summary of the method: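 HepG2 cells transiently transfected with multiplexed GAL4-UAS reporter units expressing chimeric zebrafish TRb–Gal4. Dosed 24 h with 3 nM 6-alpha-fluorotestosterone present; reporter mRNA measured by RT-PCR, HpaI digestion and capillary electrophoresis; gain of signal versus DMSO.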

[4] = ATG_M_06_XSP2: Attagene TRANS-FACTORIAL Multi-Species (XSP2) HepG2 Assay for M06 Transcription Factor (Internal Marker) (AID 2283811);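 note: hits are increases in signal above the DMSO baseline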
Summary of the method: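 Cells of the human liver line HepG2 carried transfected reporter transcription units and were treated for 24 h. Induced reporter transcripts were detected by fluorescence after RT-PCR and capillary electrophoresis, with activity fitted in the gain direction against DMSO.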

[5] = test system: turtle Estrogen Receptor (ERa), gene 101933533; assay: ATG_trERa_XSP2: Attagene TRANS-FACTORIAL Multi-Species (XSP2) HepG2 Assay for turtle Estrogen Receptor (ERa) (AID 2283812);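 note: actives raise reporter signal above DMSO so AC50 reflects agonist activity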
Summary of the method: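 Readout is reporter mRNA quantified by RT-PCR with capillary electrophoresis after 24 h compound exposure, increase relative to DMSO. Uses transiently transfected human HepG2 liver cells carrying a chimeric turtle ERa-Gal4 receptor driving GAL4-UAS reporters.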

[6] = molecular target: Estrogen receptor beta (Homo sapiens) (UniProt Q92731); assay: ATG_hERb_XSP2: Attagene TRANS-FACTORIAL Multi-Species (XSP2) HepG2 Assay for human Estrogen Receptor (ERb) (AID 2283813);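 note: actives raise reporter mRNA above DMSO so AC50 reflects agonist induction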
Summary of the method: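 Transient TRANS reporter system in HepG2: after 24 h of chemical, RNA is reverse-transcribed, reporter cDNA amplified, FAM-labelled and sized by capillary electrophoresis. Induction of the human ERb-Gal4 reporter is measured relative to DMSO.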

[7] = molecular target: GAL4 Transcription Factor (Internal Marker), GAL4 (gene 855828) (UniProt P04386); assay: ATG_GAL4_XSP2: Attagene TRANS-FACTORIAL Multi-Species (XSP2) HepG2 Assay for GAL4 Transcription Factor (Internal Marker) (AID 2283814);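 note: GAL4 reporter mRNA background control in MRTU transfected cells not a receptor target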
Summary of the method: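 Background-control readout: gain-of-signal fitted against DMSO. After 24 h exposure of transfected HepG2 (MRTU, GAL4-UAS reporters; 3 nM 6-alpha-fluorotestosterone, 1.5 nM norgestrel present), transcripts quantified by RT-PCR and capillary electrophoresis fluorescence.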

[8] = molecular target: zebrafish Estrogen Receptor (ER1), esr1 (gene 259252) (UniProt P57717); assay: ATG_zfER1_XSP2: Attagene TRANS-FACTORIAL Multi-Species (XSP2) HepG2 Assay for zebrafish Estrogen Receptor (ER1) (AID 2283816)
Summary of the method: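 After 24 h compound exposure, RNA from transfected HepG2 cells was reverse-transcribed and reporter transcripts resolved by capillary electrophoresis. The TRANS format reads exogenous zebrafish ER1-Gal4 chimera activity on GAL4-UAS elements; gain of signal against DMSO.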

[9] = molecular target: chicken Estrogen Receptor (ERa), ESR1 (gene 396099) (UniProt P06212); assay: ATG_chERa_XSP2: Attagene TRANS-FACTORIAL Multi-Species (XSP2) HepG2 Assay for chicken Estrogen Receptor (ERa) (AID 2283817);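 note: actives raise reporter signal above DMSO so AC50 reflects ER activation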
Summary of the method: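 Exogenous chicken ERa-Gal4 chimera activity was assessed in transfected human liver HepG2 cells after 24 h of treatment. Induced reporter mRNA was quantified fluorescently by capillary electrophoresis, with DMSO as baseline.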

[10] = test system: zebrafish Estrogen Receptor (ER2a), gene 317734; assay: ATG_zfER2a_XSP2: Attagene TRANS-FACTORIAL Multi-Species (XSP2) HepG2 Assay for zebrafish Estrogen Receptor (ER2a) (AID 2283818);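 note: hits raise reporter mRNA so AC50 reflects activation of zebrafish ER2a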
Summary of the method: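 Multiplexed trans-reporter readout: RT-PCR then capillary electrophoresis of reporter transcripts after 24 h compound treatment. Human HepG2 carries transfected zebrafish ER2a-Gal4 chimera; 3 nM 6-alpha-fluorotestosterone plus 1.5 nM norgestrel present. Induction scored against DMSO.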

[11] = test system: frog Estrogen Receptor (ER), gene 398734; assay: ATG_frER1_XSP2: Attagene TRANS-FACTORIAL Multi-Species (XSP2) HepG2 Assay for frog Estrogen Receptor (ER) (AID 2283821);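 note: hits raise reporter mRNA above DMSO baseline so potency means agonist or activator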
Summary of the method: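 Gain-of-signal mRNA reporter assay, HepG2 human liver cells, 24 h dosing; transcripts read by fluorescent RT-PCR fragment analysis, DMSO as negative control.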

[12] = test system: zebrafish Estrogen Receptor (ER2b), gene 317733; assay: ATG_zfER2b_XSP2: Attagene TRANS-FACTORIAL Multi-Species (XSP2) HepG2 Assay for zebrafish Estrogen Receptor (ER2b) (AID 2283823);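 note: fitted upward as reporter gain over DMSO so potency reflects activation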
Summary of the method: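 Cells used were HepG2, transiently transfected with chimeric nuclear receptor-Gal4 reporter units. After 24 h of chemical treatment, reporter transcripts were amplified by RT-PCR, labelled and sized by capillary electrophoresis, with induction analysed relative to DMSO.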

[13] = test system: frog Estrogen Receptor (ER2), gene 100174814; assay: ATG_frER2_XSP2: Attagene TRANS-FACTORIAL Multi-Species (XSP2) HepG2 Assay for frog Estrogen Receptor (ER2) (AID 2283828)
Summary of the method: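 Induction of reporter mRNA, baseline set by DMSO, is the endpoint. The panel was run in transfected HepG2 cells over 24 h, with 3 nM 6-alpha-fluorotestosterone and 1.5 nM norgestrel present to stimulate androgen receptor.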

[14] = ATG_XTT_Cytotoxicity_XSP1: Cytotoxicity Assessment in the Attagene TRANS-FACTORIAL Multi-Species (XSP1) HepG2 Assay (AID 2283810)
Summary of the method: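 XTT viability readout taken at 24 hours post-dosing in HepG2 liver cells co-treated with 3 nM 6-alpha-fluorotestosterone. Signal loss relative to DMSO controls reflects cytotoxicity.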

[15] = test system: chicken Androgen Receptor (AR), gene 422165; assay: ATG_chAR_XSP2: Attagene TRANS-FACTORIAL Multi-Species (XSP2) HepG2 Assay for chicken Androgen Receptor (AR) (AID 2283819);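 note: hits raise reporter mRNA above DMSO so potency is for activation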
Summary of the method: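 Readout is reporter mRNA induction via RT-PCR/capillary electrophoresis after 24 h chemical exposure, positive direction relative to DMSO. Transiently transfected HepG2 express chimeric chicken AR–GAL4; AR stimulated by 3 nM 6-alpha-fluorotestosterone and 1.5 nM norgestrel.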

[16] = test system: frog Androgen Receptor (AR), gene 399456; assay: ATG_frAR_XSP2: Attagene TRANS-FACTORIAL Multi-Species (XSP2) HepG2 Assay for frog Androgen Receptor (AR) (AID 2283824);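 note: reporter mRNA from GAL4-UAS units driven by Xenopus AR-Gal4 chimera; actives raise reporter signal above DMSO so AC50 reflects agonist-like induction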
Summary of the method: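 Reporter transcript induction, read by RT-PCR with fluorescent capillary electrophoresis, in human liver HepG2 cells carrying an exogenous Xenopus AR-Gal4 fusion and GAL4-driven reporters; chemical exposure 24 hours, activity scored upward against DMSO controls.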

[17] = ATG_M_19_XSP2: Attagene TRANS-FACTORIAL Multi-Species (XSP2) HepG2 Assay for M32 Transcription Factor (Internal Marker) (AID 2283822)
Summary of the method: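 Internal background marker in a multi-species nuclear receptor TRANS panel: transfected HepG2 cells exposed 24 h, with 3 nM 6-alpha-fluorotestosterone and 1.5 nM norgestrel present. Readout is RT-PCR of reporter transcripts resolved by capillary electrophoresis, gain-of-signal versus DMSO.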

[18] = test system: zebrafish Androgen Receptor (AR), gene 100005148; assay: ATG_zfAR_XSP2: Attagene TRANS-FACTORIAL Multi-Species (XSP2) HepG2 Assay for zebrafish Androgen Receptor (AR) (AID 2283825);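 note: hits raise reporter mRNA above DMSO so AC50 reflects agonist-type gain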
Summary of the method: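 After 24 h compound exposure in medium with 3 nM 6-alpha-fluorotestosterone plus 1.5 nM norgestrel, HepG2 cells carrying zebrafish AR–GAL4 reporter constructs were assessed for reporter mRNA gain by RT-PCR and capillary electrophoresis.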

[19] = test system: turtle Androgen Receptor (AR), gene 101947425; assay: ATG_trAR_XSP2: Attagene TRANS-FACTORIAL Multi-Species (XSP2) HepG2 Assay for turtle Androgen Receptor (AR) (AID 2283815)
Summary of the method: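 Reporter transcripts were quantified via RT-PCR and capillary electrophoresis and fitted upward against DMSO. Transiently transfected human HepG2 cells carrying NR-Gal4 chimeras were exposed 24 h, with 3 nM 6-alpha-fluorotestosterone plus 1.5 nM norgestrel added.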

Measured: AC50

Sequence of chicken Estrogen Receptor (ERa), ESR1 (gene 396099) (P06212 whole entry, looked up, the tested form may be a part): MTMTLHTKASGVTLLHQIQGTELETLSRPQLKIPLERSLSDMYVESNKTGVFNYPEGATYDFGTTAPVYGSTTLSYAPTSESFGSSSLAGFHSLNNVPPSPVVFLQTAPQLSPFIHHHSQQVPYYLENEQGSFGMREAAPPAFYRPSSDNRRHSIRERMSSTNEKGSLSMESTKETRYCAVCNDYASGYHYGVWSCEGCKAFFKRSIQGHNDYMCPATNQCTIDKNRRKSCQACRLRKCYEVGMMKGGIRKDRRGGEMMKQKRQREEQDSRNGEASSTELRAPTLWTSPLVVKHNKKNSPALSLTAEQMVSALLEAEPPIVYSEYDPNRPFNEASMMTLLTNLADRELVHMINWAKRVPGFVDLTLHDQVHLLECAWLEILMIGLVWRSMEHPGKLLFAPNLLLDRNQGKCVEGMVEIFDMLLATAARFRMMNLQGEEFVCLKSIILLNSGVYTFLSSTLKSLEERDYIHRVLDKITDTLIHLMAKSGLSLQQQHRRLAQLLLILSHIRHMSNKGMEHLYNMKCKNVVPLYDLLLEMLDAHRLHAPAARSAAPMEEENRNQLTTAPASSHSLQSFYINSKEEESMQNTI
Sequence of zebrafish Estrogen Receptor (ER1), esr1 (gene 259252) (P57717 whole entry, looked up, the tested form may be a part): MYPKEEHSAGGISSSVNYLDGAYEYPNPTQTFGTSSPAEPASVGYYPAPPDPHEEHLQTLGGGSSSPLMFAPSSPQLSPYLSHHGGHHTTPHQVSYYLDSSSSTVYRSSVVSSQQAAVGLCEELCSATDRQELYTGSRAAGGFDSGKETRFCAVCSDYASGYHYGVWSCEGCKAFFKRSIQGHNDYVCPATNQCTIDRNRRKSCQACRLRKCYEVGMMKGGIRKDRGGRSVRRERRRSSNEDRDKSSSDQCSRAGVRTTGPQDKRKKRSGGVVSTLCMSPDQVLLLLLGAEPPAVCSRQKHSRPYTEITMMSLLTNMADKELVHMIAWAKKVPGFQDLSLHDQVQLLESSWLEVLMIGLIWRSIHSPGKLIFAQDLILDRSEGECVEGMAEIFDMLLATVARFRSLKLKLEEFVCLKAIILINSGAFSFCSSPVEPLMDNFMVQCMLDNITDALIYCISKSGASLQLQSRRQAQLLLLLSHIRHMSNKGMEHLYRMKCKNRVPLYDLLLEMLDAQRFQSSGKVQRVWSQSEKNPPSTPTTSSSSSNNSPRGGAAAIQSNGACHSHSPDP
Sequence of zebrafish Thyroid Hormone Receptor alpha (TRa), thraa (gene 30670) (Q98867 whole entry, looked up, the tested form may be a part): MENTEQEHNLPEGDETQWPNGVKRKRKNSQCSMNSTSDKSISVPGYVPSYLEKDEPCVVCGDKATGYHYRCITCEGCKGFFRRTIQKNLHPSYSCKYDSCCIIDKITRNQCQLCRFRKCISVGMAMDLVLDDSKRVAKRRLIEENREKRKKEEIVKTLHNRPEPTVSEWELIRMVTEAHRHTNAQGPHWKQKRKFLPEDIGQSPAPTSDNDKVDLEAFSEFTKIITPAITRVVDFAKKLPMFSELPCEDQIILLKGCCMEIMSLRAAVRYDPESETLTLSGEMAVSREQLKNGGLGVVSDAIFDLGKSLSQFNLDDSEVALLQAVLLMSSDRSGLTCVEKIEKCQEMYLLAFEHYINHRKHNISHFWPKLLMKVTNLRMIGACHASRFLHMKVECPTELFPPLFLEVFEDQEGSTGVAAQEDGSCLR
Sequence of human Thyroid hormone Receptor beta (TRb), THRB (gene 7068) (P10828 whole entry, looked up, the tested form may be a part): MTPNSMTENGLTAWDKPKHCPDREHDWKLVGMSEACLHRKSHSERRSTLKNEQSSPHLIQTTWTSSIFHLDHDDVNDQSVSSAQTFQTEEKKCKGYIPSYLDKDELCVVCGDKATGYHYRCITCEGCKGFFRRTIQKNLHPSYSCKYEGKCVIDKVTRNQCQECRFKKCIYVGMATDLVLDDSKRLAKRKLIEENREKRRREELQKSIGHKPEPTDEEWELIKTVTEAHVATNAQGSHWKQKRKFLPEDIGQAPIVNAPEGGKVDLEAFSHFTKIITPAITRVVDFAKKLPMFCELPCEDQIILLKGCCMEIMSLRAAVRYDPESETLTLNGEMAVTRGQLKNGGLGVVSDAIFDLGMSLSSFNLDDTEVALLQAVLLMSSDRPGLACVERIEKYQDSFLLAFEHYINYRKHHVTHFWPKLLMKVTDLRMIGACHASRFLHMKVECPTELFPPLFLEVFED
Sequence of GAL4 Transcription Factor (Internal Marker), GAL4 (gene 855828) (P04386 whole entry, looked up, the tested form may be a part): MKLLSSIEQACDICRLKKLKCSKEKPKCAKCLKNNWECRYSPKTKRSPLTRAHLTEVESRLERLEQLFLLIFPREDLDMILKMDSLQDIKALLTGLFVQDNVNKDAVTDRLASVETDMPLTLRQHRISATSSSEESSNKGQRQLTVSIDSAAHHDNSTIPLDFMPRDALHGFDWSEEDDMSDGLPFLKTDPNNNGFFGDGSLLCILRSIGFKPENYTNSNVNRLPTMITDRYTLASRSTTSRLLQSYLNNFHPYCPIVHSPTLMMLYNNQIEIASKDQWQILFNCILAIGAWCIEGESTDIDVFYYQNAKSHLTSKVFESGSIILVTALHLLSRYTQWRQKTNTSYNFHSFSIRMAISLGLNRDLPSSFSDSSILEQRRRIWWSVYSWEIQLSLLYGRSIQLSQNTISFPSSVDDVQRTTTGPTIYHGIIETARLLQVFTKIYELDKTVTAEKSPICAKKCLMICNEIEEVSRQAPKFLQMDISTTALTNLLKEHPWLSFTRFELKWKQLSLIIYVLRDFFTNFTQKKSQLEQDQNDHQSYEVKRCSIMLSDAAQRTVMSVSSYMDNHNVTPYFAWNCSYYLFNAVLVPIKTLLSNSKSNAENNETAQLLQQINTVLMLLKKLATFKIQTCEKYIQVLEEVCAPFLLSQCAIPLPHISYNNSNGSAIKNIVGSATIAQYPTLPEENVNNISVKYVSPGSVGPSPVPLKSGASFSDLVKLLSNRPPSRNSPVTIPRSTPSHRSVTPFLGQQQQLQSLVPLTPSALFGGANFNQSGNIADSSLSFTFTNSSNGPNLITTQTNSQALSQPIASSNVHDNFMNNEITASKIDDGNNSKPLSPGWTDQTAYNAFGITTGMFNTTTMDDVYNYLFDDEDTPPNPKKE
Sequence of zebrafish Thyroid Hormone Receptor beta (TRb), thrb (gene 30607) (Q9PVE4 whole entry, looked up, the tested form may be a part): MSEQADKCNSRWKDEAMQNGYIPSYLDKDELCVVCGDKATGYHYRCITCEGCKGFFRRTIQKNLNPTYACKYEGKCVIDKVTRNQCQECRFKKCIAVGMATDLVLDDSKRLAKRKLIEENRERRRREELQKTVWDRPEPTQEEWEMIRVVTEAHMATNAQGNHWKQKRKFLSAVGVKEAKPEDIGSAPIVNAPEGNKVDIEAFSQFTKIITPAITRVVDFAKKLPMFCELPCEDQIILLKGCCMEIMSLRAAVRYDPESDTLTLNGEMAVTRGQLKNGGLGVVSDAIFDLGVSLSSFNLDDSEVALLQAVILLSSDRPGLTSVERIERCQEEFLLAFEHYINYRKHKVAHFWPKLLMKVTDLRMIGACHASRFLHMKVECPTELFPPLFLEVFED
Sequence of Estrogen receptor beta (Homo sapiens) (Q92731 whole entry, looked up, the tested form may be a part): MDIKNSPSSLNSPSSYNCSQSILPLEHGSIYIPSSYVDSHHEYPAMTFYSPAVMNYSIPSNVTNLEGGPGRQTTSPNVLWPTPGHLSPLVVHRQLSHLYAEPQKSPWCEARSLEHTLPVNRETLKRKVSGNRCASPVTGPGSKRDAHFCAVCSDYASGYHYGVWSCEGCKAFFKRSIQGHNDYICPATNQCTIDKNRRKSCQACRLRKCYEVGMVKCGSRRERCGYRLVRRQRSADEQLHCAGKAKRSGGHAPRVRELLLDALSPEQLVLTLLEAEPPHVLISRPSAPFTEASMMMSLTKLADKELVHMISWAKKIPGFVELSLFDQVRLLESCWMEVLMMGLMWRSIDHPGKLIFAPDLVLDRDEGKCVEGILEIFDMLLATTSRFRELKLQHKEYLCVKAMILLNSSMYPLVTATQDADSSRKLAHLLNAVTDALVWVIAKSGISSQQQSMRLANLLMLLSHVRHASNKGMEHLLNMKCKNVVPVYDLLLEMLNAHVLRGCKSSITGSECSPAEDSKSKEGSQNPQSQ

Oc1ccc(C(c2ccc(O)cc2)C(Cl)(Cl)Cl)cc1
active: [8] 3.11 µM | [9] 110 nM | [10] 0.271 µM | [12] 0.524 µM
not listed: [14] | [15] | [16] | [17] | [18] | [19]
inactive: all other assays above

O=C(c1ccc(O)cc1O)c1ccc(O)cc1O
inactive: [1] | [2] | [3] | [14] | [4] | [16]
active: [5] 2.86 µM | [6] 1.32 µM | [8] 4.21 µM | [9] 2810 nM | [10] 1.12 µM | [15] 8.13 µM | [11] 1.66 µM | [12] 2.47 µM | [13] 2.72 µM

CC(C)(c1ccc(O)cc1)c1ccc(O)cc1
inactive: [1] | [3] | [4] | [13]
active: [5] 0.189 µM | [8] 2.53 µM | [9] 501 nM | [10] 2.65 µM | [11] 2.64 µM | [12] 2.08 µM

CCCCC(CC)CN1C(=O)C2C3C=CC(C3)C2C1=O (configuration not stated)
active: [12] 51.4 µM | [13] 146 µM
not listed: [1] | [2] | [4] | [15] | [16] | [18] | [19]
inactive: all other assays above

CSC(=O)c1cccc2nnsc12
inactive: [4] | [5] | [7] | [8] | [9] | [10] | [15] | [11] | [18] | [13]
active: [12] 152 µM and 121 µM

C#C[C@]1(O)CC[C@H]2[C@@H]3CCC4=CC(=O)CC[C@@H]4[C@H]3CC[C@@]21CC
inactive: [1] | [2] | [3] | [4] | [5] | [7] | [19] | [8] | [9] | [10] | [11] | [12] | [18] | [13]
active: [5] 0.522 µM | [10] 0.318 µM | [11] 0.275 µM | [12] 0.651 µM | [16] 0.208 µM

CCN(Cc1c(F)cccc1Cl)c1c([N+](=O)[O-])cc(C(F)(F)F)cc1[N+](=O)[O-]
inactive: [5] | [6] | [19] | [8] | [15] | [11] | [17]
active: [5] 2.15 µM | [8] 6.69 µM | [9] 2.59 µM and 795 nM | [12] 10.2 µM and 4.04 µM | [13] 10.1 µM and 2.8 µM
